Test results as given in PubChem BioAssay (NCI).
About 83,000 compounds went through this panel and 20% of them were active in at least one assay; those are over-represented in the sample as a whole.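 96-well plates, one dose, 48 hours. Percent growth reported; active if below 10.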 Calls of active or inactive are those of the source.

Tests used:
Test in all cases: NCI-60 one-dose screen, 48 h (100 = growth as untreated, 0 = no growth, -100 = all killed)
Conditions in all cases: 10 µM unless noted
MDA-MB-435 melanoma = test system: MDA-MB-435 melanoma
SW-620 colon = test system: SW-620 colon
MCF7 breast = test system: MCF7 breast
HCT-116 colon = test system: HCT-116 colon
HCC-2998 colon = test system: HCC-2998 colon
KM12 colon = test system: KM12 colon

Measured: growth

COc1cc(OC)c(S(=O)(=O)NNC(=O)c2ccncc2)cc1C(=O)/C=C/c1ccc(C)cc1
active: HCT-116 colon 9.81%
inactive: MDA-MB-435 melanoma 83.2% | SW-620 colon 74.8% | MCF7 breast 26.7% | HCC-2998 colon 91.6% | KM12 colon 54.8%

CC1=C(C)C(=O)C(Nc2ccccc2)=C(Cl)C1=O
inactive: MDA-MB-435 melanoma 102% | SW-620 colon 96.5% | MCF7 breast 90.7% | HCT-116 colon 79.1%

COc1cccc(-c2nn(-c3ccccc3)cc2-c2ccnc(N3CCN(C(=O)c4ccccc4)CC3)c2)c1
inactive: MDA-MB-435 melanoma 17% | SW-620 colon 72.1% | MCF7 breast 85.5% | HCT-116 colon 73.3% | HCC-2998 colon 113%

Cc1ccccc1NC(=O)/C=C/c1ccc(OCCOc2ccc3c(C)cc(=O)oc3c2)cc1
inactive: MDA-MB-435 melanoma 90.4% | SW-620 colon 98.6% | HCT-116 colon 97.7% | HCC-2998 colon 114%

COc1cc(/C=C/C(=O)c2cc(OC)c(OC)c(OC)c2)ccc1Oc1nc(NCCO)nc(N2CCOCC2)n1
active: MDA-MB-435 melanoma 4.93% | SW-620 colon -33.6% | HCT-116 colon -79.3% | KM12 colon -44.6%

O=C(N/N=C/c1ccc(Br)s1)c1[nH]c2ccc(Br)cc2c1-c1ccccc1
inactive: SW-620 colon 23.6% | HCC-2998 colon 20.5%
active: MDA-MB-435 melanoma -5.5% | MCF7 breast 7.06% | HCT-116 colon -14.2% | KM12 colon 8.2%

Cn1ccnc1C(=O)/C=C/c1ccc(NC(=O)Nc2ccccc2)cc1
active: MDA-MB-435 melanoma -13.3% | SW-620 colon 2.15% | MCF7 breast 6.81% | HCT-116 colon 3.54% | HCC-2998 colon -22% | KM12 colon 1.03%

COc1cc(/C=C/C(=O)c2ccccc2)ccc1Oc1nc(NCCO)nc(N2CCOCC2)n1
inactive: MDA-MB-435 melanoma 93.1% | SW-620 colon 60.9% | MCF7 breast 46.9% | HCT-116 colon 69.5% | HCC-2998 colon 113%

CCN1CCN(/C(=N\c2sc(-c3ccccc3)nc2-c2ccccc2)c2ccccc2)CC1
inactive: MDA-MB-435 melanoma 88% | SW-620 colon 84.9% | MCF7 breast 67.3% | HCT-116 colon 62.4% | HCC-2998 colon 77.1% | KM12 colon 59.8%

CS(=O)(=O)c1ccc(-c2nc3ccccn3c2-c2nc3ccc([N+](=O)[O-])cc3[nH]2)cc1
inactive: MDA-MB-435 melanoma 94.5% | SW-620 colon 93.2% | MCF7 breast 85.2% | HCT-116 colon 97% | HCC-2998 colon 105%

COc1cc2cc(Oc3ccc(NC(=O)c4cccc(C(F)(F)F)c4)cc3)c(C)nc2cc1OCCN1CCCCC1
inactive: MCF7 breast 12.7%
active: MDA-MB-435 melanoma -86.6% | SW-620 colon -71.7% | HCT-116 colon 0.649% | HCC-2998 colon -17.7%

Cc1cccc2sc(/N=C(\N)C(Cl)(Cl)Cl)nc12
inactive: MDA-MB-435 melanoma 103% | SW-620 colon 103% | MCF7 breast 85% | HCT-116 colon 101% | HCC-2998 colon 111% | KM12 colon 97.5%

C#Cc1nc(C2=C(C)C(=O)/C(=N/OC(C)=O)C2)cs1
inactive: MDA-MB-435 melanoma 94.8% | SW-620 colon 110% | MCF7 breast 68.4% | HCT-116 colon 78.4% | HCC-2998 colon 117%

O=C1[C@H]2Cc3c([nH]c4ccccc34)[C@@H](c3ccc(Br)cc3)N2C(=O)CN1C1CCN(Cc2ccccc2)CC1
active: MCF7 breast 6.48% | HCT-116 colon 9.04%
inactive: MDA-MB-435 melanoma 36.9% | SW-620 colon 33.5% | KM12 colon 36.7%

CCN1C(=S)N(CC)C2C1N=C(SC)N2/N=C/C=C/c1ccccc1[N+](=O)[O-] (centres undefined)
inactive: MDA-MB-435 melanoma 94.4% | SW-620 colon 99.4% | HCT-116 colon 82.2% | HCC-2998 colon 112% | KM12 colon 97.6%

O=C1Nc2cc(Cl)ccc2/C1=C\c1ccc(OCc2ccc(Br)cc2F)cc1
inactive: HCC-2998 colon 17%
active: MDA-MB-435 melanoma -37.7% | SW-620 colon -49.7% | HCT-116 colon -95% | KM12 colon -31.9%

O=C(Oc1ccc2ccc(=O)oc2c1)c1ccc(Cl)cc1
inactive: MDA-MB-435 melanoma 109% | SW-620 colon 102% | MCF7 breast 94% | HCT-116 colon 98.5% | HCC-2998 colon 102% | KM12 colon 108%

COc1ccc(/C=C/C(=O)c2ccc(NC(=O)CSc3nnc(-c4ccc5nc(-c6ccc(Cl)cc6)[nH]c5c4)o3)cc2)cc1
inactive: MDA-MB-435 melanoma 98.1% | SW-620 colon 106% | MCF7 breast 79.7% | HCT-116 colon 93.4% | HCC-2998 colon 118% | KM12 colon 99.7%

COc1ccc2[nH]cc(-c3cc(N)n4nc(-c5c[nH]c6ccc(OC)cc56)cc4n3)c2c1
active: MDA-MB-435 melanoma -81.4% | SW-620 colon -16% | MCF7 breast 2.38% | HCT-116 colon -88.2% | HCC-2998 colon -4.06% | KM12 colon -37.8%

Cn1ccnc1C(=O)/C=C/c1ccc(NC(=O)Nc2ccc(F)cc2)cc1
inactive: MDA-MB-435 melanoma 35.4% | SW-620 colon 42.1% | HCT-116 colon 17.1% | HCC-2998 colon 29.8% | KM12 colon 36.5%

CC(C)NC(=O)c1cc(-c2ccc(NC(=O)Nc3ccc(N4CCOCC4)c(C(F)(F)F)c3)cc2)nc2cccnc12
inactive: MDA-MB-435 melanoma 67.9% | SW-620 colon 79.7% | MCF7 breast 37.2% | HCT-116 colon 63.9% | HCC-2998 colon 106%

COc1cc(N=Cc2sc(Nc3nccs3)nc2O)cc(OC)c1OC
inactive: MDA-MB-435 melanoma 87.9% | SW-620 colon 97.3% | MCF7 breast 71.5% | HCT-116 colon 94.2% | HCC-2998 colon 111% | KM12 colon 89.9%

COc1cc(/C=C/C(=O)c2ccc(Cl)cc2)ccc1Oc1nc(NCCO)nc(N2CCOCC2)n1
inactive: MDA-MB-435 melanoma 109% | SW-620 colon 72.4% | MCF7 breast 67% | HCT-116 colon 93.1% | HCC-2998 colon 100% | KM12 colon 106%

Fc1ccc(-c2cc3nc(C(Cl)Cl)nc(-c4ccc(Cl)cc4)n3n2)cc1
inactive: MDA-MB-435 melanoma 25.8% | HCT-116 colon 11.7%
active: SW-620 colon -13.1% | HCC-2998 colon -60.4% | KM12 colon -17.1%

N#Cc1ccc(/C=N/NC(=O)c2[nH]c3ccc(Br)cc3c2-c2ccccc2)s1
inactive: SW-620 colon 22.9% | KM12 colon 11%
active: MDA-MB-435 melanoma 1.78% | HCT-116 colon -18.9%

COc1ccc(N/N=C/c2c(-c3ccc(S(C)(=O)=O)cc3)nc3ccccn23)cc1
inactive: MDA-MB-435 melanoma 34.1% | SW-620 colon 30.1% | MCF7 breast 24.3% | HCT-116 colon 32.5% | HCC-2998 colon 49.3%

C#C[C@]1(O)CC[C@H]2[C@@H]3CC=C4c5sc(-c6ccc(F)cn6)nc5CC[C@]4(C)[C@H]3CC[C@@]21C
inactive: MDA-MB-435 melanoma 18.1% | SW-620 colon 16.1% | MCF7 breast 12.1% | HCT-116 colon 18.1% | HCC-2998 colon 65.1% | KM12 colon 13.9%

Clc1ccc2oc3c(OCCCn4ccnc4)c4ccccc4nc3c2c1
inactive: MDA-MB-435 melanoma 64.6% | SW-620 colon 36.1% | MCF7 breast 63.2% | HCT-116 colon 28.9% | HCC-2998 colon 72.1% | KM12 colon 55.8%

Nc1cc(-c2c[nH]c3ccccc23)nc2cc(-c3c[nH]c4ccccc34)nn12
inactive: MDA-MB-435 melanoma 70.9% | MCF7 breast 26.7% | HCT-116 colon 30.7% | HCC-2998 colon 21% | KM12 colon 10.3%
active: SW-620 colon -25.1%

C[C@@H]1CN(c2ccc3ncc(C#Cc4cncc(C(=O)Nc5ccc(CN6CCN(C)CC6)c(C(F)(F)F)c5)c4)n3n2)C[C@H](C)O1
active: MDA-MB-435 melanoma -90.1% | SW-620 colon -52.3% | MCF7 breast -64% | HCT-116 colon -71.4%

N=C1CC(=O)NN1C(=O)CSc1nc2sc3c(c2c(=O)n1-c1ccc(Cl)cc1)CCCC3
inactive: MDA-MB-435 melanoma 106% | SW-620 colon 98% | MCF7 breast 91.8% | HCT-116 colon 99% | HCC-2998 colon 116% | KM12 colon 104%
